Measurements as given in PubChem BioAssay (NCI).
About 83,000 compounds went through this panel and 20% of them were active in at least one assay; those are over-represented in the sample as a whole.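 Note: values are percent growth. 100 is the growth of untreated cells, values between 100 and 0 indicate rising inhibition; between -100 and 0 indicates cell death.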 Unmarked numbers belong to inactive results. Active and inactive are the calls of the source. The calls were made as follows: active = growth percent below 10; inactive = the rest.

Experiments:
Assay in all cases: NCI-60 one-dose screen, 48 h (100 = growth as untreated, 0 = no growth, -100 = all killed)
Details in all cases: 10 µM unless noted
[1] = tested on: T-47D breast
[2] = tested on: BT-549 breast
[3] = tested on: MDA-MB-435 melanoma
[4] = tested on: MCF7 breast
[5] = tested on: HCT-116 colon
[6] = tested on: HCC-2998 colon
[7] = tested on: KM12 colon
[8] = tested on: SW-620 colon

Row | SMILES | growth [1] | growth [2] | growth [3] | growth [4] | growth [5] | growth [6] | growth [7] | growth [8]
1 | CCOC(=O)c1nc(Nc2cc(C)[nH]n2)c2ccccc2n1 | 82.3% | 96.8% | 96.8% | 81.5% | 76.6% | 107% | 36.9% | –
2 | CC1=NNC(=O)C1C (stereo not drawn) | 104% | 284% | 104% | 104% | 84.2% | 103% | 102% | –
3 | NC(CC(=O)O)C(=O)OCc1ccccc1 (stereo not drawn) | 83.8% | 108% | 86.3% | 104% | 96.9% | 104% | 106% | –
4 | O=C(O)c1ccc(=O)[nH]n1 | 105% | 106% | 112% | 97.2% | 106% | – | 123% | 102%
5 | CC(=O)Oc1ccc(Nc2c3ccccc3nc3ccccc23)cc1 | 7.4% (active) | 55.2% | 8.19% (active) | 3.91% (active) | 14% | – | 18.1% | 3.73% (active)
6 | CCCCCCCCCCCCN1CCCC(C)C1 (stereo not drawn) | 74.6% | 78.1% | 95.9% | 68.6% | 60.7% | 86.9% | 60.7% | 87.7%
7 | NC(N)=Nc1ccc(S(=O)(=O)O)cc1 | 114% | 119% | 106% | 102% | 107% | – | 116% | 103%
8 | O=S(=O)(NCCCNc1cc(-c2cn(-c3ccccc3)nc2-c2cccc(O)c2)ccn1)c1ccccc1 | 18.4% | 44.1% | 52.3% | 31.6% | 40% | 22.1% | 30.1% | –
9 | CCCCOc1ccc(NC(=O)n2nc(NC(C)=O)c3cc(NC(C)=O)ccc32)cc1 | 83.2% | 81% | 92.3% | 91.9% | 88.8% | 101% | 111% | 121%
10 | CCCCCC(=O)N(CCCC)CCCC | 109% | 102% | 89.4% | 123% | 108% | 111% | 109% | –
11 | O=C(Nc1ccc(Oc2ccc(F)cc2)c(Cl)c1)c1cccnc1 | 70.6% | 92.5% | 41.5% | 76.7% | 88.2% | 91.2% | 76.4% | –
12 | CC[C@@H](C)OC(=O)c1nn(C(C)=O)c2ccccc12 | 103% | 105% | – | 83.6% | 104% | 96.4% | 103% | 107%
13 | CC[C@H](CO)Nc1nc(NCc2ccccc2)n2ncc(C(C)C)c2n1 | 28.3% | -28.1% (active) | 11.3% | 2.6% (active) | 13.7% | -27.9% (active) | 1.41% (active) | –
14 | CC(=O)CC(C)(C)c1ccc(Cl)cc1 | 94.2% | 101% | – | 105% | 97.5% | 98.7% | 108% | 100%
15 | COc1c2ccccc2c(OC)c2[nH]c(=O)ccc12 | 67.8% | 26.7% | – | 42.2% | 57.6% | 81% | 36.2% | 61.7%
16 | COc1cccc(-c2nc3sccn3c2-c2ccnc(NCCCNS(=O)(=O)c3ccc(Cl)cc3)c2)c1 | 2.4% (active) | 34.4% | – | 34.6% | 44% | 66.5% | 43.5% | 58.3%
17 | CN1C2CCC1/C(=C\c1ccc(Cl)cc1)C1=C2[C@@H](c2ccc(Cl)cc2)C(C#N)=C(N)O1 (stereo partly drawn) | 81.7% | 97.5% | – | 66% | 63.7% | 104% | 95% | 94.3%
18 | CCOC(=O)c1c2c(n3ccc(NC(=O)CCN(CC)CC)cc13)C(=O)c1ncccc1C2=O | 55.9% | 75.9% | 32.7% | -8.59% (active) | 49.3% | 83.1% | 63.5% | –
19 | NS(=O)(=O)c1ccc(-n2ncc3c(=O)[nH]c(CN4CCN(c5cc6c(cc5F)c(=O)c(C(=O)O)cn6C5CC5)CC4)nc32)cc1 | 106% | 68.9% | – | 94.9% | 100% | 93.9% | 102% | 98.8%
20 | CCc1ccc(C(c2ccc(CC)cc2)C(Cl)(Cl)CCl)cc1 | 77.6% | 116% | – | 106% | 76.3% | 90.1% | 103% | 86.8%
21 | O=C1NC(=O)C(CC(=O)n2c(-c3ccccc3)nc3ccccc32)C(=O)N1 | 93.5% | 101% | 106% | 92.4% | 104% | 113% | 101% | –
22 | COc1cccc(-c2nc3sccn3c2-c2ccnc(NCCCNS(=O)(=O)c3ccccc3)c2)c1 | -8.88% (active) | 2.07% (active) | 38.5% | 46.2% | 12.2% | 67.4% | 29.2% | –
23 | O=[N+]([O-])c1cccc(-c2nc3sccn3c2-c2ccnc(NCCNS(=O)(=O)c3ccc(C(F)(F)F)cc3)n2)c1 | -3.01% (active) | 26.4% | – | 21.9% | 35.6% | 65.2% | 22.5% | 69.8%
24 | C[C@@H]1CC[C@@H]2[C@@H]1[C@H](OC(=O)/C=C/c1ccccc1)[C@]1(C3CCCCC3)C[C@@H](OC(=O)CO)[C@@]2(C)O1 | 42.8% | 0.688% (active) | – | 38.3% | 52% | 78% | 69.1% | 77.6%
25 | CCC(C)[C@@H]1NC(=O)[C@@H]2CCCN2C(=O)[C@H](Cc2ccccc2)NC(=O)[C@@H]2CCCN2C(=O)[C@H](Cc2ccccc2)NC(=O)[C@@H]2CCCN2C(=O)[C@H](Cc2ccccc2)NC1=O (stereo partly drawn) | 98.9% | 109% | – | 87.5% | 113% | 106% | 121% | 105%
26 | OCC1C2C=CC(C2)C1CO (stereo not drawn) | 153% | 98.7% | – | 111% | 96.7% | 125% | 106% | 98%
27 | CC1(C)CC(C(=O)OCCCCCCCCCCC[P+](c2ccccc2)(c2ccccc2)c2ccccc2)C(C)(C)N1O (stereo not drawn) | -54.3% (active) | -42.1% (active) | -70.3% (active) | -80.6% (active) | -8.91% (active) | -84.9% (active) | -94.6% (active) | –
28 | CS(=O)(=O)c1ccc(-c2cnc3ccc(-c4cccc(S(C)(=O)=O)c4)nn23)cc1 | 18.7% | 23% | – | 18.4% | 34% | 55.4% | 47.1% | 75.6%
